{
  "source": "paper PMC5540273",
  "about": "(PLoS ONE, 2017);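 also: KINOMEscan kinase panel screen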",
  "data": [
    {"tested_on": "RPS6KA4(Kin.Dom.2-C-terminal)", "details": "concentration: 1 μM, replicates: in singlicate; n = 1", "units": {"%Inh": "%"}, "values": [
      {"smiles": "O=C(O)C(F)(F)F.O=C(O)C(F)(F)F.O=c1[nH]ccc2nc(N[C@@H]3CCCNC3)nc(Nc3ccc(S(=O)(=O)N4CCOCC4)cc3)c12", "note": "[GSK2177277]", "%Inh": 98.5},
      {"smiles": "Cl.Cl.NCC(C(=O)Nc1cc(Br)c(-c2ccnc3[nH]ccc23)s1)c1ccccc1", "note": "(stereo not shown) [GSK1269851]", "%Inh": 1},
      {"smiles": "COc1ccc(-c2coc3ccc(-c4nnc(SCc5ccc(OC)c(C(F)(F)F)c5)o4)cc23)cc1", "%Inh": 15},
      {"smiles": "COc1cccc(-c2ccc3c(NC(=O)C4CC4)n[nH]c3n2)c1", "note": "[SB-710903]", "%Inh": 0},
      {"smiles": "Oc1cc(Nc2ccnc3cc(I)ccc23)ccc1F", "note": "[GW552771]", "%Inh": 0},
      {"smiles": "COc1cc2c(cc1OCCN1CCNCC1)ncc1c3ccc(C#N)cc3[nH]c21", "%Inh": 20},
      {"smiles": "CCS(=O)(=O)c1ccc(OC)c(Nc2nccc(-c3c(-c4cccc(NC(=O)c5c(F)cccc5F)c4)nn4ncccc34)n2)c1", "note": "[GSK326180]", "%Inh": 0},
      {"smiles": "Cc1cccc(Nc2nc(N[C@H]3CCNC3)ncc2C(N)=O)c1.Cl", "note": "[GSK2197149]", "%Inh": 0}
    ]},
    {"tested_on": "RPS6KA5(Kin.Dom.1-N-terminal)", "details": "concentration: 1 μM, replicates: in singlicate; n = 1", "units": {"%Inh": "%"}, "values": [
      {"smiles": "COc1cc(Nc2nccc(N3CCC(NC(=O)Nc4cccc(C(C)=O)c4)C3)n2)cc(OC)c1OC", "note": "(stereo not shown) [GSK1379753]", "%Inh": 9},
      {"smiles": "CCn1c(-c2nonc2N)nc2c(C#CC(C)(C)O)ncc(OCCCCN)c21.O=C(O)C(F)(F)F.O=C(O)C(F)(F)F", "note": "[GSK507274]", "%Inh": 37},
      {"smiles": "COc1cc(Nc2nccc(-c3c(-c4cccc(NC(=O)c5c(F)cccc5F)c4)nn4ncccc34)n2)cc(OC)c1OC", "note": "[GSK327238]", "%Inh": 43},
      {"smiles": "O=C(Nc1n[nH]c2nc(-c3ccc(O)cc3)ccc12)C1CC1", "note": "[SB-710363]", "%Inh": 0},
      {"smiles": "O=c1[nH]cc(-c2ccc(N3CCOCC3)cc2)c2sc(-c3cn[nH]c3)cc12", "note": "[GSK2276055]", "%Inh": 0},
      {"smiles": "O=C(Nc1cccc(-c2nn3ccccc3c2-c2ccnc(Nc3cccc(F)c3)n2)c1)c1c(F)ccc(F)c1Cl", "note": "[GSK357952]", "%Inh": 28},
      {"smiles": "CC(C)c1nc(-c2cccc(NS(=O)(=O)c3c(F)cccc3F)c2F)c(-c2ccnc(Nc3ccc(N4CCOCC4)nc3)n2)s1", "note": "[GSK2008607]", "%Inh": 2},
      {"smiles": "CC(=O)N1CCN(c2ccc(Nc3nccc(-c4sc(C(C)C)nc4-c4cccc(NS(=O)(=O)c5cccc(Cl)c5)c4)n3)cn2)CC1", "note": "[GSK1660437]", "%Inh": 14},
      {"smiles": "O=C(Nc1cccc(-c2nn3ncccc3c2-c2ccnc(Nc3ccccc3)n2)c1)c1c(F)cccc1F", "note": "[GSK198271]", "%Inh": 18},
      {"smiles": "Cl.c1ccc(-c2ccc3c(Nc4ccc5[nH]ncc5c4)ccnc3c2)nc1", "note": "[GW440137]", "%Inh": 2},
      {"smiles": "Cn1cc(-c2[nH]c3cc(NC(=O)[C@H](N)C4CCCCC4)cc4c3c2C=NNC4=O)cn1", "%Inh": 34},
      {"smiles": "CNC(=O)c1ccccc1Nc1nc(Nc2ccc(N3CCOCC3)cc2)ncc1Cl.Cl", "note": "[GSK1576028]", "%Inh": 90},
      {"smiles": "c1ccc(-c2cnc3nccnn23)cc1", "note": "[AH20685]", "%Inh": 9},
      {"smiles": "CN(C)S(=O)(=O)c1cc(-c2ccc3nccc(-c4cccc(S(N)(=O)=O)c4)c3c2)cnc1N", "note": "[GSK1669921]", "%Inh": 16},
      {"smiles": "COc1cccc(NC(=O)NC2CCN(c3ccnc(Nc4cc(OC)c(OC)c(OC)c4)n3)C2)c1", "note": "(stereo not shown) [GSK1379763]", "%Inh": 0},
      {"smiles": "C[C@@H](Oc1cc(-n2cnc3cc(-c4ccnc(NCCS(C)(=O)=O)c4)ccc32)sc1C(N)=O)c1ccccc1Cl", "note": "[GSK907232]", "%Inh": 4},
      {"smiles": "Fc1ccc(-c2ncn(C3CCNCC3)c2-c2ccnc(Oc3ccc(-c4ccccc4)cc3)n2)cc1", "note": "[SB-245391]", "%Inh": 0},
      {"smiles": "COc1cccc(C(=O)Nc2cccc(Oc3ccc4nc(NC(=O)C5CC5)cn4n3)c2)c1", "%Inh": 0},
      {"smiles": "Nc1ncc(-c2cccnc2)c2scc(-c3ccc4c(c3)CCN4C(=O)Cc3ccccc3)c12", "note": "[GSK683281]", "%Inh": 21},
      {"smiles": "Cc1occc1-c1ncc(OC[C@@H](N)Cc2c[nH]c3ccccc23)cc1-c1ccc2[nH]nc(C)c2c1.O=C(O)C(F)(F)F", "note": "[GSK682037]", "%Inh": 49},
      {"smiles": "Nc1n[nH]c2cnc(-c3ccccc3)cc12", "note": "[SB-642124]", "%Inh": 12},
      {"smiles": "Cc1ccc(S(=O)(=O)Nc2ccc(Nc3nccc(Nc4cccc5[nH]ncc45)n3)cc2)cc1", "note": "[GSK581271]", "%Inh": 0},
      {"smiles": "c1ccc(-c2n[nH]cc2Nc2ccnc3ccccc23)nc1", "note": "[GW694077]", "%Inh": 5}
    ]}
  ]
}
